Drawing on PubChem BioAssay AID1347383 (Zoeller Lab, School of Medicine, Boston University, 2020), this text covers outcome for 40 compounds.

SMILES strings stand for the structures. Activity calls are given as the source filed them.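 The calls were made as follows: active = cell survival after UV exposure 2 SD above solvent-only control wells at 10 µM, confirmed on one or two repeats; inactive = the rest.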

This test can be described thus: cell survival after pyrene fatty acid photosensitization – ZR-82 cells, Analyticon library, screen 2, phospholipid biosynthesis inhibitor project, primary screen (AID 1347383).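 Also: survival reflects blocked phospholipid synthesis cutting uptake of the phototoxic fatty acid; compound and fatty acid exposure 3 h then viability read next day.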 The conditions noted are these: ZR-82 CHO cells, pyrene-fatty acid UV killing, CellTiter Blue; at 10 µM; peroxisome-deficient CHO-K1 variant; with DGAT-1, DGAT-2 and ACAT inhibitors. Background: Alamar Blue is a resazurin reagent that responds to reducing activity.
Take `CC[C@]12CCCN3CCc4c(n(c5ccccc45)C(=O)C1)[C@@H]32`: the result was inactive. On to `CCC(C)C(=O)OC1CC(C)C=C2C=CC(C)C(CCC(O)CC(O)CC(=O)O)C21` (stereo not given), for which the result was inactive. For `C=CC(C)(C)c1cc2cc(CC3OC3(C)C)c(OC)cc2oc1=O` (stereo not given), the result was inactive.

On to `C[C@@H]1O[C@@H](Oc2c(-c3ccc(O)c(O)c3)oc3cc(O)cc(O)c3c2=O)[C@H](O)[C@H](O)[C@H]1O`, for which the outcome was inactive.

As for `C=CC(C)(C)c1c(OC)oc2cccc(C)c2c1=O`, the result was inactive. For `CCCCCCOC1OC(COC2OCC(O)C(O)C2O)C(O)C(O)C1O` (stereo not given), the result was inactive.

As for `CC(=O)NC1C=CC(CCC(NC(C)=O)C(=O)O)C=C1` (stereo not given), the result was inactive. Under `CC[C@H](C)C(=O)O[C@H]1C[C@@H](C)C=C2C=C[C@H](C)[C@H](CC[C@@H]3C[C@@H](O)CC(=O)O3)[C@H]21` stands “inactive”; under `C/C=C/CCC1Cc2cc(O)c(CCCC)c(O)c2C(=O)O1` (stereo not given), “inactive”; under `CC(C)CC1NC(=O)C2CCCN2C1=O` (stereo not given), “inactive”.

Consider `COc1ccc2c(c1OC)C(=O)N1CCc3cc4c(cc3C(=O)C21O)OCO4` (stereo not given), for which the result was inactive. On to `COc1ccc(CC2C(=O)OCC2Cc2cc(OC)c3c(c2)OCO3)cc1OC` (stereo not given), for which the outcome was inactive. As to `COc1ccc(/C=C/C(=O)O)cc1`, the result was inactive. Under `CC(=O)CCCCCCCCNC(C)=O` stands “inactive”. In the case of `C/C1=C\C[C@]2(C)C(=O)C(O)=C([C@H](C)CO)[C@H]2C/C=C(\C)[C@@H](O)CC/C(C)=C/CC1`, the outcome was inactive. Consider `Oc1ccccc1-c1c(O)cc(O)c(-c2ccccc2)c1O`, for which the result was inactive. Regarding `Cc1cc(O)c2c(c1)C(=O)c1cccc(O)c1C2=O`, the result was inactive. Turning to `CC(=O)OC/C(=C/C(=O)O)CC[C@@H]1C(C=O)=CC[C@@H]2C(C)(C)CCC[C@@]12C`, the result was inactive.

For the compound `C[C@]12CC[C@@H]3c4ccc(O)cc4CC[C@H]3[C@@H]1CCC2=O`, the result was inactive. Consider `COc1cc(/C=C/CO)ccc1OC/C=C(\C)CCC=C(C)C`, for which the outcome was inactive.

As to `COc1cc2ccc3c(c2cc1OC)N(C)Cc1c(OC)c(OC)cc(OC)c1-3`, the outcome was inactive. Regarding `C=C(C)C(O)Cc1c(O)cc(CCc2ccccc2)c(CC=C(C)C)c1O` (stereo not given), the result was inactive. `C[C@@H]1O[C@@H](Oc2ccc(-c3coc4cc(O[C@@H]5O[C@@H](C)[C@H](O)[C@@H](O)[C@H]5O)ccc4c3=O)cc2)[C@H](O)[C@H](O)[C@H]1O`: the result was inactive. Consider `CC1CCC2(C)C(CC(O)C(O)C23CO3)C1(C)CCC1=CC(O)OC1=O` (stereo not given), for which the result was inactive. `COc1cc(CC2COC(=O)C2(O)Cc2ccc(O)c(OC)c2)ccc1O` (stereo not given): the outcome was inactive.

For `COc1cc(/C=C/c2ccc(O)cc2)cc(OC)c1`, the outcome was inactive. For the compound `Cc1cc(O)c2c3c(c(O)c4c(c13)OC(C)C4(C)C)C(=O)O2` (stereo not given), the result was inactive. Consider `CCC(C)CC(=O)OC1C(=O)C(CO)C(OC)C(OC(C)=O)C1C(C)C` (stereo not given), for which the result was inactive. Consider `O=C(O)CC(O)(Cc1ccc(O)cc1)C(=O)O` (stereo not given), for which the outcome was inactive. For `COc1cc(/C=C/C(=O)O)cc(OC)c1OC`, the result was inactive. Turning to `CC1=C2C[C@]3(C)C(=O)C[C@@H](C(C)C)[C@H]3C/C=C(/C)[C@@H]2CC1=O`, the result was inactive. Under `COc1ccc(-c2coc3cc(O[C@@H]4O[C@H](CO)[C@@H](O)[C@H](O)[C@H]4O)ccc3c2=O)cc1` stands “inactive”; under `CCC/C=C/C=C/C1C[C@@H](O)[C@@H](O)C(=O)[C@H]1CO` (stereo not given in full), “inactive”.

Take `Cc1coc2c1CC1OC1(C)CCC1OC1(C)C2` (stereo not given): the outcome was inactive.

On to `O=C(O)c1ccc(OC2OC(CO)C(O)C(O)C2O)cc1` (stereo not given), for which the outcome was inactive.

On to `C=C(C(=O)O)C1CC(OC(=O)CC(C)CC)C2(C)CCCC(=C)C2C1` (stereo not given), for which the outcome was inactive. As for `CC1CCC2C(C(=O)O)=CC3C(O)C(C)(C)CC123` (stereo not given), the result was inactive. Under `C=CC(C)(C)c1cc2cc(CC(O)C(C)(C)O)c(OC)cc2oc1=O` (stereo not given) stands “inactive”; under `C=C(C(=O)OC)[C@@H]1CC=C2C=CC(=O)[C@H](C)[C@@]2(C)C1`, “inactive”; under `C=C(C)[C@@H]1CC[C@]2(COC(C)=O)CC[C@]3(C)[C@H](CC[C@@H]4[C@@]5(C)CC[C@H](OC(C)=O)C(C)(C)[C@@H]5CC[C@]43C)[C@@H]12`, “inactive”.
